High-throughput results from PubChem BioAssay.
Compounds with a hit are over-represented: about 7.8% of the library has one in this group of screens.
MITF inhib: inhibitors of MITF, primary screen, MITF inhibitor project, cell-based, luminescence; TRPM1 promoter luciferase, 24 h; inhibition, % (concentration not given with the values); actives 0.28% (n = 37,000); in the data active = inhibition above about 85%; inconclusive = no clear call, values can overlap the other calls; inactive = below about 68%;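 note: human melanocyte line stably carrying TRPM1 promoter luciferase reporter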
NOMO-1 viab: NOMO-1 AML cell viability reduction, primary screen, STK33 inhibitor project, CellTiter-Glo luminescence | NOMO-1 AML viability, 72 h | inhibition, % (no concentration beside the values) | actives 7.5% (n = 37,000); in the data active = inhibition above about 80%; inconclusive = no clear call, values can overlap the other calls
Shh pathway inh: Hedgehog pathway signaling inhibitors, primary screen, luminescence, Shh-LIGHT2 cells, Gli-luciferase; inhibition, % (no concentration beside the values); AID 2313, 2010; actives 2.1% (n = 22,000); Shh-LIGHT2 Gli-luciferase reporter, 30 h;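 active = mean inhibition across valid replicates above about 65%, limit read from the data; inconclusive = mean under the limit, yet half or more replicates past it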;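 note: pathway switched on by Shh-conditioned medium diluted 1 in 25 in low serum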
Starred values were filed as active, the others as inactive.

Results for C[C@H](CO)N1C[C@H](C)[C@@H](CN(C)S(=O)(=O)c2cccs2)Oc2ccc(NC(=O)Nc3ccccc3)cc2C1=O ?
MITF inhib: -2; NOMO-1 viab: 27; Shh pathway inh: 14

What do the screens show for `Oc1c(C(Nc2cccnc2)c2ccc(Cl)cc2)ccc2cccnc12` (configuration not stated)?
MITF inhib: 39; NOMO-1 viab: 120*

Results for C[C@@H]1CN([C@H](C)CO)C(=O)Cc2cc(NC(=O)Nc3ccccc3)ccc2O[C@@H]1CN(C)Cc1ccc(Cl)c(Cl)c1 ?
MITF inhib: 11; NOMO-1 viab: 99*; Shh pathway inh: 11

Results for C=C1[C@@H](C2=CC(=O)OC2)CC[C@@]2(O)[C@@H]1CC1[C@H]2CC[C@@H]2C[C@@H](O[C@H]3O[C@@H](C)[C@@H](O[C@@H]4O[C@H](CO[C@@H]5O[C@H](CO)[C@@H](O)[C@H](O)[C@H]5O)[C@@H](O)[C@H](O)[C@H]4O)[C@H](OC)[C@H]3O)CC[C@]12C (some centres not stated) ?
Shh pathway inh: 27

Results for C=C1C(=O)O[C@@H]2[C@H]3C(C)=CC(=O)C3=C(C)C[C@H](O[C@@H]3O[C@H](CO)[C@@H](O)[C@H](O)[C@H]3O)[C@@H]12 ?
MITF inhib: -10; NOMO-1 viab: 3; Shh pathway inh: -8

Results for COc1ccc(C(Nc2ccccn2)c2ccc3ccc(C)nc3c2O)cc1C (configuration not stated) ?
MITF inhib: 38; NOMO-1 viab: 59

What do the screens show for `Cc1ccccc1NC(=O)NCCCN1CCN(C)CC1`?
MITF inhib: -18; NOMO-1 viab: 32

What do the screens show for `OCc1ccccc1O`?
MITF inhib: -7; NOMO-1 viab: 0; Shh pathway inh: -19

How did Cc1ccc(NC(=O)CSc2nc3ccccc3c(=O)n2-c2ccccc2)c(C)c1 do in these assays?
MITF inhib: -2; NOMO-1 viab: 31

How did C[C@H](CO)N1C[C@H](C)[C@H](CN(C)CC2CCCCC2)Oc2ccc(NC(=O)Nc3ccc(C(F)(F)F)cc3)cc2CC1=O do in these assays?
MITF inhib: 22; NOMO-1 viab: 128*; Shh pathway inh: 29

What do the screens show for `O=C(CCS(=O)(=O)c1nc(-c2ccccc2)cc(C(F)(F)F)n1)Nc1ccc(Cl)cc1Cl`?
MITF inhib: 10; NOMO-1 viab: 126*

Results for Nc1ncnc(NCc2cccnc2)c1[N+](=O)[O-] ?
MITF inhib: -49; NOMO-1 viab: 4

Results for CC(=O)Nc1ccc(NC(=O)CSc2nnc(-c3ccc(N)cc3)n2C)cc1 ?
MITF inhib: -8; NOMO-1 viab: 1

Results for C[C@@H]1CN([C@H](C)CO)C(=O)c2cccc(NC(=O)Nc3ccc(C(F)(F)F)cc3)c2O[C@H]1CN(C)C(=O)Nc1cccc2ccccc12 ?
MITF inhib: 28; NOMO-1 viab: 83*; Shh pathway inh: -4

What do the screens show for `C[C@@H]1CN([C@H](C)CO)C(=O)c2cccc(NC(=O)NC3CCCCC3)c2O[C@@H]1CN(C)Cc1ccncc1`?
MITF inhib: -4; NOMO-1 viab: -4; Shh pathway inh: -20

Results for COc1ccc(NC(=O)Nc2cccc3c2O[C@H](CN(C)S(=O)(=O)c2ccc(C)cc2)[C@H](C)CN([C@H](C)CO)C3=O)cc1 ?
MITF inhib: -29; NOMO-1 viab: 25; Shh pathway inh: 15

How did C=C1CC[C@@H]2[C@](C)(CO[C@@H]3O[C@H](CO)[C@@H](O)[C@H](O)[C@H]3O)CCC[C@@]2(C)[C@@H]1CCC1=CCOC1=O do in these assays?
MITF inhib: 0; NOMO-1 viab: 16; Shh pathway inh: -27

Results for COC(=O)COc1cccc(NC(=O)c2ccc(NC(=O)c3ccco3)cc2)c1 ?
MITF inhib: 3; NOMO-1 viab: 110*

Results for COc1cccc(Oc2coc3cc(OCC(N)=O)ccc3c2=O)c1 ?
MITF inhib: -13; NOMO-1 viab: -1

How did COc1ccc(S(=O)(=O)Nc2ccc3c(c2)C(=O)N([C@H](C)CO)C[C@H](C)[C@H](CN(C)CC2CC2)O3)cc1 do in these assays?
MITF inhib: -6; NOMO-1 viab: 0; Shh pathway inh: -19

Results for C[C@@H]1CN([C@@H](C)CO)C(=O)Cc2cc(NS(=O)(=O)c3ccc(Cl)cc3)ccc2O[C@@H]1CN(C)Cc1ccc(-c2ccccc2)cc1 ?
MITF inhib: 8; NOMO-1 viab: 22; Shh pathway inh: 8

How did COc1ccc(S(=O)(=O)Nc2ccc3c(c2)C(=O)N([C@H](C)CO)C[C@H](C)[C@@H](CN(C)Cc2ccc(Cl)c(Cl)c2)OCCCC[C@@H](C)O3)cc1 do in these assays?
MITF inhib: inconclusive; NOMO-1 viab: 125*; Shh pathway inh: 69*

What do the screens show for `C[C@@H]1CN([C@@H](C)CO)C(=O)c2cc(NS(=O)(=O)c3ccc(F)cc3)ccc2O[C@@H]1CN(C)Cc1ccc(C(=O)Nc2ccccc2N)cc1`?
MITF inhib: 29; NOMO-1 viab: 110*

What do the screens show for `Cc1ccc(Cn2nc(C)cc2C(=O)Sc2ccccc2)cc1`?
MITF inhib: 7; NOMO-1 viab: 92*; Shh pathway inh: 28

Results for COc1ccc(NC(=O)Nc2cccc3c2O[C@@H](CN(C)Cc2ccccc2)[C@@H](C)CN([C@@H](C)CO)C3=O)cc1 ?
MITF inhib: -6; NOMO-1 viab: 49; Shh pathway inh: -30

Results for C[C@@H]1O[C@@H](OC[C@H]2O[C@@H](Oc3ccc(O)cc3)[C@H](O)[C@@H](OC(=O)c3ccc(O)cc3)[C@@H]2O)[C@H](O)[C@H](O)[C@H]1O ?
MITF inhib: -1; NOMO-1 viab: -5; Shh pathway inh: -48

What do the screens show for `C[C@@H]1CN([C@H](C)CO)C(=O)c2cccc(N(C)C)c2O[C@@H]1CN(C)C(=O)Nc1ccc2c(c1)OCO2`?
MITF inhib: 6; NOMO-1 viab: -4; Shh pathway inh: 1

What do the screens show for `c1csc(-c2nnc(CSc3cccc4cccnc34)o2)c1`?
MITF inhib: -30; NOMO-1 viab: 112*

How did C[C@H](CO)N1C[C@H](C)[C@H](CN(C)Cc2ccncc2)Oc2ccc(NC(=O)C3CC3)cc2CC1=O do in these assays?
MITF inhib: -3; NOMO-1 viab: -10; Shh pathway inh: -20

How did C[C@@H]1CN([C@@H](C)CO)C(=O)c2cccc(NC(=O)c3ccc(-c4nccs4)cc3)c2O[C@H]1CN(C)Cc1ccc(C(F)(F)F)cc1 do in these assays?
MITF inhib: 69; NOMO-1 viab: 99*; Shh pathway inh: -3

Results for C[C@@H]1CN([C@@H](C)CO)C(=O)c2cccc(NC(=O)c3nc4ccccc4s3)c2O[C@H]1CN(C)S(=O)(=O)c1ccc(Cl)cc1 ?
MITF inhib: 28; NOMO-1 viab: 93*; Shh pathway inh: -14

Results for C[C@H](CO)N1C[C@H](C)[C@H](CN(C)Cc2ccccc2)Oc2ccc(NS(C)(=O)=O)cc2CC1=O ?
MITF inhib: 5; NOMO-1 viab: 25

What do the screens show for `C[C@H](CO)N1C[C@H](C)[C@H](CN(C)C(=O)Nc2ccc(F)cc2)Oc2c(NC(=O)CCCCCC(=O)Nc3ccccc3N)cccc2C1=O`?
MITF inhib: -25; NOMO-1 viab: 23

Results for C[C@H]1CN([C@@H](C)CO)C(=O)c2cccc(NC(=O)Nc3ccccc3)c2O[C@@H]1CN(C)Cc1ccc(Cl)c(Cl)c1 ?
MITF inhib: 6; NOMO-1 viab: 64; Shh pathway inh: -5

Results for Cc1ccc(-c2nc3ccccc3s2)cc1NC(=O)COc1ccccc1C ?
MITF inhib: 23; NOMO-1 viab: 30

How did C=C1C(=O)O[C@@H]2/C=C(/COC(C)=O)CC/C=C(/CO)CC[C@@H]12 do in these assays?
MITF inhib: -31; NOMO-1 viab: 117*; Shh pathway inh: -2

What do the screens show for `COc1ccc(C2C3=C(CC(C)(C)CC3=O)N(C)C3=C2C(=O)CC(C)(C)C3)cc1`?
MITF inhib: 5; NOMO-1 viab: 7; Shh pathway inh: -4
